Screens deposited in PubChem by Johns Hopkins Ion Channel Center.
Hits are enriched below; roughly 1.6% of the tested compounds scored in any of these assays.
KCNQ2 inh – blocks the rat KCNQ2 potassium channel; CHO-K1 KCNQ2, FluxOR thallium flux, 20 min; hits give low values; B-score at 10 µM; hit rate 1.1% among 310,000; AID 2156;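 active = fluorescence ratio B-score at most minus 3 library SDs, with starting brightness B-score within 2 library SDs, cut at about -5.5 in these data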
KCNQ2 pot – KCNQ2 (rat) channel potentiation; O88943; CHO-K1 KCNQ2, FluxOR thallium flux fluorescence; hits give high values; B-score at 10 µM; hit rate 0.54% among 310,000; AID 2239;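 active = fluorescence ratio B-score at least 3 SD of library B-scores, with initial fluorescence B-score within 3 of them, cut at about 5.3 in these data; same plate scores as AID 2156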;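 also: B-score of peak minus minimum over baseline fluorescence ratio after K+ and Tl+ stimulus; positive B-score means potentiation of KCNQ2 with more thallium influx and brighter signal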
Numbers without * were called inactive.

`Cc1ccccc1NC(=O)/C=C/c1ccc([N+](=O)[O-])s1` gave KCNQ2 inh -5.7* and KCNQ2 pot -5.7.
`Cc1ccccc1NC(=O)/C(=C/c1ccco1)c1ccccc1` gave KCNQ2 inh inactive.
`CC(=O)c1c(C)[nH]c(C(=O)NNC(=O)COc2ccc(Cl)cc2C)c1C` gave KCNQ2 inh -5.8* and KCNQ2 pot -5.8.
N#Cc1cc(-c2ccc(Cl)cc2)cnc1Sc1ccccc1 was read as KCNQ2 inh inactive.
COc1ccc(CNC(=O)Cn2cc3c(n2)CCCCC3)cc1 was read as KCNQ2 inh inactive and KCNQ2 pot 0.78.
For COC(=O)Nc1ccc2c(c1)N(C(=O)CCN(C)C)c1ccccc1CC2 the results were KCNQ2 inh inactive and KCNQ2 pot 0.98.
Screening CCCC(=O)N(CCN1CCOCC1)c1nc2c(F)cc(F)cc2s1 returned KCNQ2 inh inactive and KCNQ2 pot 1.4.
For Cc1ccc(S(=O)(=O)NCc2cn3c(C)csc3n2)cc1 the results were KCNQ2 inh inactive and KCNQ2 pot 0.73.
For O=S1(=O)C=C(Oc2ccc3ccccc3c2)c2ccccc21 the results were KCNQ2 inh -6.1* and KCNQ2 pot -6.1.
`COC(=O)c1sccc1NC(=O)c1c(C)c(-c2cccc(Cl)c2)nc2ccccc12` gave KCNQ2 inh -5.7* and KCNQ2 pot -5.7.
`O=C(Cc1cccs1)NCCSc1c(-c2ccc(Cl)cc2)[nH]c2ccccc12` gave KCNQ2 inh -7.1* and KCNQ2 pot -7.1.
CCCCOC(=O)c1ccc(NC(=S)NC(=O)c2c(Br)c(C)nn2C)cc1 was read as KCNQ2 inh inactive and KCNQ2 pot 9.6*.
`CC(=O)NC(Cc1ccc(F)cc1)C(=O)NC1CCN(C(=O)Nc2ccccc2C)CC1` (configuration not stated) gave KCNQ2 inh inactive.
For CCCC(=O)N1c2ccccc2C(=C2SC(C(=O)OC)=C(C(=O)OC)S2)C(=S)C1(C)C the results were KCNQ2 inh -7.9* and KCNQ2 pot -7.9.
CCN1CCN(CCNC(=O)c2ccc3c(c2)N(Cc2ccc(F)cc2)C(=O)/C(=C/c2ccccc2)S3)CC1 was read as KCNQ2 inh -6.5* and KCNQ2 pot -6.5.
`COC(=O)C1=C(C)N(Cc2ccccc2)C(=NCc2cc(OC)c(OC)c(OC)c2)N[C@H]1c1cccc(F)c1` gave KCNQ2 inh inactive.
For C/C(=C/CCC(C)C1CCC2(C)C3CCC4C(C)(C)C(=O)CCC4(C)C3=CCC12C)C(=O)O (configuration not stated) the results were KCNQ2 inh inactive and KCNQ2 pot 1.6.
Screening CCC(C)c1ccccc1NC(=O)c1cc(C)no1 (configuration not stated) returned KCNQ2 inh inactive.
For CCOC(=O)C(=CNc1ccc(S(N)(=O)=O)cc1)C(=O)OCC the results were KCNQ2 inh inactive.
For c1ccc2c(c1)Sc1ccccc1-n1cnnc1-2 the results were KCNQ2 inh inactive.
Screening CC(C)Cn1c(=O)c(C(=O)Nc2ccccc2S(N)(=O)=O)c(O)c2ccccc21 returned KCNQ2 inh inactive.
`COc1c(/C=N/Nc2nc(N3CCCCC3)nc(N3CCCCC3)n2)cccc1[N+](=O)[O-]` gave KCNQ2 inh inactive.
`O=C(NC(=S)NCCc1ccc(Cl)cc1)c1ccco1` gave KCNQ2 inh inactive and KCNQ2 pot 1.9.
`CCOC(=O)Cc1csc(NC(=S)NC(=O)c2ccccc2)n1` gave KCNQ2 inh inactive.
For COc1ccc2nc(N3C(=O)/C(=C/c4ccccc4)NC3=S)sc2c1 the results were KCNQ2 inh inactive and KCNQ2 pot 23*.
`O=C(CSc1nnc(-c2ccncc2)n1Cc1ccccc1)NC1CCCc2ccccc21` (configuration not stated) gave KCNQ2 inh -5.8* and KCNQ2 pot -5.8.
For CC1=NN(C(=O)c2ccccc2)C(O)(c2ccc(Br)cc2)C1 (configuration not stated) the results were KCNQ2 inh inactive and KCNQ2 pot 1.1.
For NC(=O)c1cccc2c3c([nH]c12)CCCC3 the results were KCNQ2 inh inactive and KCNQ2 pot 2.9.
`CCC(Sc1nc(C)cc(C)n1)C(=O)O` (configuration not stated) gave KCNQ2 inh inactive and KCNQ2 pot 6.2*.
`N/C(=N\OC(=O)c1cccc2ccccc12)c1ccc(Br)cc1` gave KCNQ2 inh -5.6* and KCNQ2 pot -5.6.
Screening Cc1cc(=O)c2cc(Br)ccc2n1CC(=O)NCc1ccccc1 returned KCNQ2 inh -8.3* and KCNQ2 pot -8.3.
Screening O=C(CSc1nnc(-c2ccccc2)c(-c2ccccc2)n1)NC1CCS(=O)(=O)C1 (configuration not stated) returned KCNQ2 inh inactive and KCNQ2 pot 0.87.
`COc1cccc(C(=O)Nc2ccccc2C(=O)NCC2CCCO2)c1` (configuration not stated) gave KCNQ2 inh inactive.
For COc1ccccc1CNS(=O)(=O)c1ccc(-n2cnnn2)c(OC)c1 the results were KCNQ2 inh inactive and KCNQ2 pot 1.
`O=C(Cc1coc2cc3c(cc12)CCC3)NC1CCCCCCC1` gave KCNQ2 inh inactive and KCNQ2 pot 12*.
For CCCCc1cc(=O)oc2cc(C)cc(OC(C)C(=O)NC(Cc3c[nH]c4ccc(O)cc34)C(=O)O)c12 (configuration not stated) the results were KCNQ2 inh inactive.
Screening CC(=O)Nc1ccc(S(=O)(=O)N2CCN(c3ccc([N+](=O)[O-])cc3)CC2)cc1 returned KCNQ2 inh inactive.
COc1ccc(C(=O)NC(C)C2CC3CCC2C3)c(OC)c1 (configuration not stated) was read as KCNQ2 inh inactive.
Screening CC1CCCN(C(C(=O)Nc2ccc3c(c2)OCO3)c2ccccc2)C1 (configuration not stated) returned KCNQ2 inh -5.7* and KCNQ2 pot -5.7.
Screening CC(Sc1nnc(N)s1)C(=O)Nc1ccc2c(c1)OCCO2 (configuration not stated) returned KCNQ2 inh inactive and KCNQ2 pot 1.
Screening COc1ccc(C(=O)NCc2nnc(SCC(=O)N3CCCC3)o2)cc1 returned KCNQ2 inh inactive.
CCCNC(=S)N1CCC(NC(=O)c2ccc(C)cc2)CC1 was read as KCNQ2 inh -7.3* and KCNQ2 pot -7.3.
O=[N+]([O-])c1cc(Cl)ccc1N1CCN(c2cccc(C(F)(F)F)c2)CC1 was read as KCNQ2 inh -6.2* and KCNQ2 pot -6.2.
For CC(C(=O)NC1CCCC1)N(C(=O)Cn1nnc(-c2ccc(F)cc2)n1)c1ccccc1F (configuration not stated) the results were KCNQ2 inh inactive.
For CC(C)C[C@H](NC(=O)N1CCn2c1nc1ccccc12)C(=O)NCCc1ccccc1 the results were KCNQ2 inh inactive.
For Cc1ccccc1NC(=O)CN1CCc2ccccc2C1 the results were KCNQ2 inh inactive.
